Experiment [1] in a line: Primary qHTS for inhibitors of La Crosse Virus (LACV) - induced cell death in SH-SY5Y cells (AID 1508616).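 Also: top concentration of the series differs between compounds; 0% = infected DMSO wells and 100% = uninfected DMSO wells; higher means more rescue of cells from virus-induced death.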 The gist of the method:
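SH-SY5Y, 6000 cells/well; cpd via pin tool in DMSO; LACV 0.01 MOI; 6 d 37C 5% CO2; ATPLite, 5 min RT; luminescence normalized to ±virus DMSO controls.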
In general terms: Quantitative high-throughput screening tests each substance at several concentrations.

Experiment [2] has as its target Calcium and integrin-binding protein 1 (Homo sapiens) (UniProt Q99828). Nature of the experiment: Primary qHTS for Identification of Calcium Integrin Binding Protein 1 (CIB1) Competitor (AID 1508620).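 Also: GST tagged CIB1 binding a fluorescein labelled alphaIIb integrin peptide tracer; top concentration of the series differs between compounds; % is scaled to controls: 0 for no effect and ±100 for the full control effect.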 Put shortly: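 CIB1-GST (1 uM final) and compound incubated 15 min at room temperature before adding FITC-alphaIIb peptide tracer (100 nM final). Competition for binding read by fluorescence polarization (ex 480, em 540) after another 15 min at room temperature.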

Experiment [3] is described as follows: Counterscreen qHTS for small molecule stabilizers of the endoplasmic reticulum resident proteome: GLuc-NoTag assay (AID 1508627). Also: potency is read from the fitted curve at half-maximal effect.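 As to activity change, negative = inhibition: series mostly up to about 76 µM; 0% = thapsigargin alone and -100% = DMSO vehicle control.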 The gist of the method:
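Counterscreen line: SH-SY5Y-GLuc-NoTag cells, treated with compound 19 hr before a 4 hr, 100 nM thapsigargin calcium depletion. Secreted Gaussia luciferase in the medium was measured by luminescence after coelenterazine was added (0.07x final), with cells unlysed.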
Background: Counterscreens check selectivity or assay interference.

Experiment [4] in a line: Confirmatory qHTS for small molecule stabilizers of the endoplasmic reticulum resident proteome: Secreted ER Calcium Modulated Protein (SERCaMP) assay (AID 1508628). Also: nearly all actives have a fitted effect of over 40% in size. Also: potency is read from the fitted curve at half-maximal effect. The gist of the method: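 Reporter secretion upon ER calcium depletion (100 nM thapsigargin, 4 h, 37C) is measured as medium luminescence with coelenterazine, after 16 h compound pretreatment of SH-SY5Y-GLuc-SERCaMP cells; primary at three concentrations up to 38.3 uM, follow-up at 11 (up to 76.6 uM).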

The target in experiment [5] is Calcium and integrin-binding protein 1 (Homo sapiens) (UniProt Q99828). Description: Validation qHTS for Identification of Calcium Integrin Binding protein 1 (CIB1) Competitor (AID 1508618). Also: % is scaled to controls: 0 for no effect and ±100 for the full control effect. The gist of the method:
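Fluorescence polarization with 1 uM CIB1-GST and 100 nM FITC-alphaIIb peptide in HEPES pH 7.4, NaCl, 5 mM CaCl2, Tween20. Compounds at up to 114 uM final, preincubated with protein 15 min; read after 15 min more at RT.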

A short description of experiment [6]: Primary qHTS for small molecule stabilizers of the endoplasmic reticulum resident proteome: Secreted ER Calcium Modulated Protein (SERCaMP) assay (AID 1508630). Also: % is scaled to controls: 0 for no effect and ±100 for the full control effect. Put shortly: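 The SH-SY5Y reporter protocol was run at 3 concentrations up to 38.3 uM (primary) or 11 concentrations (follow-up): 16 h compound, 100 nM thapsigargin for 4 h, then extracellular luciferase luminescence.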

Experiment [7] can be described thus: Cell Viability qHTS for small molecule stabilizers of the endoplasmic reticulum resident proteome (AID 1508629).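 Also: human SH-SY5Y neuroblastoma cells carrying the GLuc-SERCaMP reporter; compound exposure about 46 h in total before the viability read; % is scaled to controls: 0 for no effect and ±100 for the full control effect.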 As to conditions: cell viability counter-screen, 100 nM thapsigargin for final 4 h.

Records with an inconclusive call do not appear. A number with no mark means an inactive call. Activity calls are given as the source filed them. Calls follow the shape of the dose curve; as a rule, active = well fitted curve in the direction sought with a large enough effect; inconclusive = small, poorly fitted or top-dose-only effect, or another doubt; inactive = no such curve, though single readings can be large; an effect the other way counts as inactive or inconclusive.

Sequence of Calcium and integrin-binding protein 1 (Homo sapiens) (Q99828 whole entry, looked up): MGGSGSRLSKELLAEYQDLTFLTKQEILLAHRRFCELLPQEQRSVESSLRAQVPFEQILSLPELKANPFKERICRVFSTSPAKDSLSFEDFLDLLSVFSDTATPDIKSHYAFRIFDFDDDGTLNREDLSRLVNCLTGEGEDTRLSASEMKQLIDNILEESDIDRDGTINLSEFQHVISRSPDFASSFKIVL

`NC(=O)C(c1ccccc1)(c1ccccc1)[C@@H]1CCN(CCc2ccc3c(c2)CCO3)C1`: the Potency entry in experiment [1] and in experiment [2] was “inactive” each time.
With `CC(=O)SCC(CC(=O)c1ccc(C)cc1)C(=O)O` (centres undefined), the Potency result in experiment [1] and in experiment [2] was “inactive” in each case.
As for `COc1cc(NC(C)CCCN)c2ncccc2c1` (centres undefined), the Potency result in experiment [1], in experiment [2] and in experiment [4] was “inactive” throughout. In addition, in experiment [3], the Potency is 44.7 µM (active).
`O=c1[nH]c2ccccc2n1CCCN1CCN(C(c2ccccc2)c2ccccc2)CC1`: the Potency entry in experiment [1] and in experiment [2] was “inactive” throughout.
Regarding `CO[C@@]1(NC(=O)Cc2cccs2)C(=O)N2C(C(=O)O)=C(COC(N)=O)CS[C@@H]21`, the Potency entry in experiment [1] and in experiment [2] was “inactive” each time.
Turning to `CCCOC(=O)c1ccc(O)cc1`, the Potency result in experiment [1] and in experiment [2] was “inactive” each time.
`C=C[C@@H]1CN2CC[C@@H]1C[C@H]2[C@H](O)c1ccnc2ccc(OC)cc12`: the Potency entry in experiment [1] is “inactive”.
Take `C=CCCCCCCCCC(=O)O`: the Potency entry in experiment [1] and in experiment [2] was “inactive” throughout.
In the case of `CCCCCCCCCCCCOCCO`, the Potency entry in experiment [1] and in experiment [2] was “inactive” throughout.
As for `CCOC(=O)c1ccccc1O`, the Potency entry in experiment [1] and in experiment [2] was “inactive” each time.
For the compound `O=C(O)c1cc(=O)c2ccccc2[nH]1`, the Potency result in experiment [1] and in experiment [6] was “inactive” each time. Besides, the outcome in experiment [5] was inactive.
On to `CN(C)CCn1nnnc1SCC1=C(C(=O)O)N2C(=O)[C@@H](NC(=O)Cc3csc(N)n3)[C@H]2SC1`, for which the Potency entry in experiment [1] and in experiment [2] was “inactive” throughout.
Turning to `Nc1c(CC(=O)O)cccc1C(=O)c1ccc(Br)cc1`, the Potency entry in experiment [1] and in experiment [2] was “inactive” each time.
Turning to `Nc1nc2ccc([N+](=O)[O-])cc2s1`, the Potency entry in experiment [1] and in experiment [2] was “inactive” in each case.
Take `c1ccc2sc(SSc3nc4ccccc4s3)nc2c1`: in experiment [1], the activity change was 7.43% [at 1.78 µM]. For the same compound, the Potency result in experiment [2] was “inactive”.
`O=C(O)/C=C\C(=O)O`: the Potency result in experiment [1] and in experiment [2] was “inactive” throughout.
Turning to `Cc1c(Nc2ncccc2C(=O)O)cccc1C(F)(F)F`, the Potency result in experiment [1] and in experiment [2] was “inactive” each time.
With `CC(=O)c1ccc(OCC(=O)N2CCCCC2)cc1`, the Potency entry in experiment [1] and in experiment [2] was “inactive” each time.
`COC(=O)C1=C(C)NC(C)=C(C(=O)OCC(C)C)C1c1ccccc1[N+](=O)[O-]` (centres undefined): the Potency result in experiment [1] and in experiment [2] was “inactive” each time.
On to `O=C1CN(/N=C/c2ccc([N+](=O)[O-])o2)C(=O)N1`, for which the Potency entry in experiment [1] and in experiment [2] was “inactive” each time.
For the compound `Clc1ccccc1-c1nc(-c2ccncc2)no1`, the Potency entry in experiment [1] and in experiment [2] was “inactive” in each case.
As for `O=C(O)c1cc(O)c(O)c(O)c1`, the Potency entry in experiment [1] and in experiment [2] was “inactive” in each case.
As to `C[N+]1(C)C2CC(OC(=O)[C@H](CO)c3ccccc3)CC1C1OC12` (some centres undefined), the Potency result in experiment [1], in experiment [3] and in experiment [4] was “inactive” each time. In addition, the outcome in experiment [5] was inactive. The max response in experiment [7] is 12%.
In the case of `Cc1ccc2c(n1)Oc1ccc(C(C)C(=O)OCC(=O)N(C)C)cc1C2` (centres undefined), the Potency entry in experiment [1] and in experiment [2] was “inactive” in each case.
As for `CCCCCCCCCCCC(=O)[O][Sn]([CH2]CCC)([CH2]CCC)[O]C(=O)CCCCCCCCCCC`, the Potency result in experiment [1] and in experiment [2] was “inactive” throughout.
Regarding `O=C(O)Cc1cccc(-c2cc(CCCCCCc3ccc(O[C@H]4O[C@H](CO)[C@@H](O)[C@H](O)[C@@H]4O)c(-c4cccc(CC(=O)O)c4)c3)ccc2O[C@H]2O[C@H](CO)[C@@H](O)[C@H](O)[C@@H]2O)c1`, the activity change in experiment [1] is -19% [at 0.0343 µM]. Further, the activity change, negative = inhibition was -8.49% [at 1.07 µM] in experiment [2] and -18.9% [at 0.478 µM] in experiment [6].
With `Cc1ccc(O)c(-n2nc3ccccc3n2)c1`, the Potency entry in experiment [1], in experiment [2] and in experiment [6] was “inactive” throughout.
In the case of `c1ccc(CCNc2nc(-c3ccccc3)cs2)cc1`, the Potency entry in experiment [1], in experiment [2] and in experiment [6] was “inactive” each time.
Consider `O=C(CCN1CCN(CCO)CC1)N1c2ccccc2Sc2ccc(C(F)(F)F)cc21`, for which the Potency result in experiment [1], in experiment [2] and in experiment [6] was “inactive” in each case.
In the case of `CN(C)[C@@H]1C(=O)C(C(=O)NCN2CCCC2)=C(O)[C@@]2(O)C(=O)C3=C(O)c4c(O)cccc4[C@@](C)(O)C3C[C@@H]12` (some centres undefined), the Potency result in experiment [1] and in experiment [6] was “inactive” each time.
On to `c1ccc2sc(SN3CCOCC3)nc2c1`, for which the Potency result in experiment [1], in experiment [2] and in experiment [6] was “inactive” in each case.
Take `O=C(O)Cc1ccc2c(c1)C(=O)c1ccccc1CO2`: the Potency result in experiment [1], in experiment [2], in experiment [3] and in experiment [4] was “inactive” throughout. For the same compound, the max response in experiment [7] is 16.2%.
For the compound `S=c1[nH]c2ccccc2s1`, the Potency result in experiment [1], in experiment [2] and in experiment [6] was “inactive” in each case.
On to `COC(=O)C1=C(C)NC(C)=C(C(=O)OCC(C)=O)C1c1ccccc1[N+](=O)[O-]` (centres undefined), for which the Potency entry in experiment [1], in experiment [2] and in experiment [6] was “inactive” throughout.
Turning to `CCCCC1C(=O)N(c2ccccc2)N(c2ccc(O)cc2)C1=O` (centres undefined), the Potency result in experiment [1], in experiment [2] and in experiment [6] was “inactive” each time.
`Cc1c(C(=O)O)c(O)cc2c1C(=O)c1c(O)c([C@@H]3O[C@H](CO)[C@@H](O)[C@H](O)[C@H]3O)c(O)c(O)c1C2=O`: the Potency entry in experiment [1] and in experiment [2] was “inactive” in each case. Besides, the Potency in experiment [4] is 44.7 µM (active).
With `COc1ccc(-c2cc(=S)ss2)cc1`, the Potency result in experiment [1], in experiment [2] and in experiment [6] was “inactive” throughout.
In the case of `CN(C)c1ccc(N=NS(=O)(=O)O)cc1`, the Potency result in experiment [1], in experiment [2] and in experiment [4] was “inactive” in each case. In addition, the max response in experiment [7] is 4.58%.
With `CC(C(=O)O)c1ccc(C(=O)c2cccs2)cc1` (centres undefined), the Potency result in experiment [1], in experiment [2] and in experiment [6] was “inactive” in each case.

Source of the values: PubChem BioAssay (NCATS).
